# Source: PubChem BioAssay (NCATS)
# Inconclusive results are not listed. Active and inactive are the calls of the source. Unless noted, the call rests on the fitted dose curve.
# Experiments:
# [1] = qHTS Assay for Lipid Storage Modulators (AID 1519); settings: Drosophila S3 cells, BODIPY lipid droplet/cell ratio, laser cytometry, cells loaded with oleic acid; for activity change, negative = inhibition: at 57.5 µM (top of the series)
# Method in brief: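 Cells seeded at 5,000 per well were treated with compounds over a concentration series and loaded with oleic acid (400 uM, as added). Lipid droplet fluorescence (488 nm excitation, 500-530 nm channel) was read by laser-scanning cytometry and normalized to 20 uM Triacsin C.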
# [2] = molecular target: Lysosomal acid glucosylceramidase (Homo sapiens) (UniProt P04062); assay: Glucocerebrosidase-p2 (AID 348; in the data active means potency below about 10 µM; further: potency means the concentration at half of the fitted maximal effect); settings: purified GBA, blue fluorogenic substrate, 40 min
# Method in brief: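 Normal human glucocerebrosidase (0.2 nM) with blue fluorogenic substrate (80 uM final) in citrate/phosphate pH 5.9 with 10mM sodium taurocholate, 0.01% tween-20; 40 min RT, NaOH/glycine stop; fluorescence Ex 365/Em 440; AC50 from a titration from 0.6 nM upwards.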
# [3] = AP1 Signaling Pathway (AID 357; active means well fitted curve in either direction with a large enough effect, not every such curve was filed as active;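 further: ME-180 reporter cells stimulated with EGF at its EC50 level; on the % scale 0 is the no-effect control and ±100 the full control effect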); settings: ME-180 AP-1-bla reporter, EGF-induced, beta-lactamase ratio, 5 h; at 7.69 µM (top of the series) unless noted
# Method in brief: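 Beta-lactamase reporter under AP-1 response element, ME-180 background. Stimulus: EC50 EGF. Compound exposure 5 h, 37 °C. Detection: CCF4, 2.5 h RT, 460/530 nm. Values: AC50 from titration.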
# [4] = molecular target: Cytochrome P450 1A2 (Homo sapiens) (UniProt P05177); assay: p450-cyp1a2 (AID 410); settings: recombinant CYP1A2, luciferin-ME demethylation, luminescence; series mostly up to 57 µM; further: potency means the concentration at half of the fitted maximal effect;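 on activity change, negative = inhibition: -100% = full effect of reference inhibitor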
# Method in brief: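 Luminescent demethylation readout: Luciferin-ME (100uM, equal to Km) turned over by 20nM CYP1A2 for 60 min at room temperature after NADPH regeneration addition, following 10 min compound preincubation. Normalization used 57 uM furafylline as full inhibition.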
# [5] = NFAT Signaling Pathway (AID 444; active means well fitted curve in either direction with a large enough effect, not every such curve was filed as active;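 further: carbachol stimulus at about its EC50 of 1 µM final; on the % scale 0 is the no-effect control and ±100 the full control effect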); settings: Jurkat NFAT-bla M1, carbachol, beta-lactamase ratio, 5 h; at 7.69 µM (top of the series) unless noted
# Method in brief: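 Jurkat cells carrying an NFAT-driven β-lactamase reporter and co-transfected muscarinic M1 receptor were treated with compound plus carbachol (1 uM final, an EC50 level) for 5 h at 37 °C. CCF4 loading followed for 1 h at RT; 460/530 nm ratio gave %activity.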
# [6] = Stat Signaling Pathway (AID 446; active means well fitted curve in either direction with a large enough effect, not every such curve was filed as active;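 further: ME-180 cervical cancer cells given 40 pM IL-6 alongside compound; SIE-controlled beta-lactamase reporter measured as 460/530 nm FRET emission ratio; on the % scale 0 is the no-effect control and ±100 the full control effect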); settings: ME-180 (cervical carcinoma) SIE beta-lactamase reporter, IL-6 stimulated, 5 h; at 7.69 µM (top of the series) unless noted
# Method in brief: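 Normalization used AC90 stimulation (300 pM IL-6) and AC90 inhibition (125 nM pan-JAK inhibitor at 40 pM IL-6). The underlying signal is SIE-driven beta-lactamase in ME-180 cells after 5 h IL-6 exposure with compound.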
# [7] = molecular target: Glucocorticoid receptor (Homo sapiens) (UniProt P04150); assay: GR-GFP Redistribution (AID 450;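 active means compounds whose dose series gives a full or clear partial fitted curve of increased nuclear translocation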; further: potency means the concentration at half of the fitted maximal effect); settings: U2OS GR-GFP nuclear translocation, laser cytometry, 2 h
# [8] = molecular target: Glucocorticoid receptor (Homo sapiens) (UniProt P04150); assay: GR-EFC Redistribution (AID 451); settings: CHO-K1 GR-EFC translocation, beta-gal luminescence, 2 h; further: potency means the concentration at half of the fitted maximal effect
# Method in brief: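 CHO-K1 cells stably expressing nuclear-localized β-gal enzyme acceptor and GR fused C-terminally to the enzyme donor fragment; ligand-driven nuclear translocation restores β-gal by complementation. Compounds titrated up to 46 uM final, 2 h at 37 °C; luminescence read.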
# [9] = molecular target: Mitogen-activated protein kinase 10 (Mus musculus) (UniProt Q61831); assay: JNK3 AlphaScreen Assay (AID 530; active means well fitted curve in either direction with a large enough effect, not every such curve was filed as active;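 further: kinase came from lysate of stimulated human HepG2 cells; signal reports phosphorylation of biotinylated GST-cJun 1-79 at Ser73 with 10 µM ATP; on the % scale 0 is the no-effect control and ±100 the full control effect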); settings: JNK3 lysate, c-Jun phosphorylation; series mostly up to 57.1 µM
# Method in brief: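 Phosphorylation of biotinylated GST-cJun(1-79) at Ser73 is measured by AlphaScreen proximity luminescence. Enzyme is JNK3 in HepG2 lysates activated with interleukin-1beta and tumor necrosis factor alpha; ATP is 10 uM final.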
# [10] = molecular target: 3',5'-cyclic-AMP phosphodiesterase 4B (Homo sapiens) (UniProt Q07343); assay: qHTS Assay for Inhibitors of PDE-IV (AID 607; active means well fitted activation curve with a large enough effect in the main read-out, with a control signal flat, not every such curve was filed as active; further: % of control where 0% means no effect); settings: HEK293 ACTOne CNG channel cells, membrane potential fluorescence; series mostly up to 22.9 µM
# Method in brief: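 HEK293 ACTOne cells with CNG channel (1000/well), endogenous PDE4; membrane potential dye, compounds up to 22.9 uM final. Fluorescence Ex 535/Em 590; RO 20-1724 (100 uM final) as reference.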
# [11] = molecular target: Cytochrome P450 3A4 (Homo sapiens) (UniProt P08684); assay: qHTS Assay for Inhibitors and Substrates of Cytochrome P450 3A4 (AID 884; active means well fitted curve in the direction sought with a large enough effect; an effect the other way counts as inactive or inconclusive; further: on the % scale 0 is the no-effect control and ±100 the full control effect; nearly all actives have a fitted effect of over 50% in size); settings: recombinant CYP3A4, Luciferin-PPXE luminescence; series mostly up to 57.1 µM
# Method in brief: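 Luminescent readout of luciferin produced by CYP3A4 (20 nM) dealkylation of Luciferin-PPXE, 25 uM (its KM). NADPH-driven reaction ran 60 min at RT after 10 min compound preincubation; data scaled to 57 uM ketoconazole as 100% inhibition.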
# [12] = molecular target: Ubiquitin carboxyl-terminal hydrolase 1 (Homo sapiens) (UniProt O94782); assay: Inhibitors of USP1/UAF1: Pilot qHTS (AID 504865; active means well fitted curve in the direction sought with a large enough effect; an effect the other way counts as inactive or inconclusive;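 further: rhodamine fluorescence freed from ubiquitin-rhodamine substrate followed over time; top concentration of the series differs between compounds; on the % scale 0 is the no-effect control and ±100 the full control effect; nearly all actives have a fitted effect of over 35% in size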); settings: purified USP1/UAF1, Ub-rhodamine cleavage fluorescence; series mostly up to 54.9 µM
# Method in brief: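 1nM USP1/UAF1 + cpd, 15 min RT; start w/ Ub-Rho 150nM final; kinetic FL 480/540 nm, 6 reads q60 s. Buffer 50mM HEPES pH 7.8, 0.5mM EDTA, 1mM TCEP, 0.01% Tween-20, 0.1 mg/ml BSA.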
# [13] = molecular target: Cytochrome P450 3A4 (Homo sapiens) (UniProt P08684); assay: qHTS Assay for Activators of Cytochrome P450 3A4 (AID 885; active means well fitted curve in the direction sought with a large enough effect; an effect the other way counts as inactive or inconclusive; further: nearly all actives have a fitted effect of over 65% in size); settings: recombinant CYP3A4, Luciferin-PPXE luminescence, 60 min; series mostly up to 57.1 µM
# Method in brief: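 Human CYP3A4 dealkylates Luciferin-PPXE to luciferin, which luciferase detection converts to light. Substrate was at its KM (25uM), buffer 200mM KPO4, reaction 60 min at RT.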
# [14] = Confirmation and Secondary Assay for Modulators of Hemoglobin Beta Chain Splicing at IVS2 654 locus (AID 910; active means well fitted curve in the direction sought with a large enough effect; an effect the other way counts as inactive or inconclusive;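 further: per-well total GFP intensity by laser scanning cytometry after 2-day treatment; % of control where 0% means no effect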); settings: HeLa EGFP-654 splicing reporter, GFP fluorescence, 48 h; series mostly up to 38.3 µM
# Method in brief: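 HeLa cells stably carrying EGFP interrupted by mutant beta-globin IVS2-654 intron (CMV-driven) were treated with compound for 2 days at 37C; corrected splicing was scored as total peak GFP intensity per well (488 nm excitation, 500-520 nm emission).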
# [15] = Confirmation and Secondary Assay for Modulators of Hemoglobin Beta Chain Splicing at IVS2 705 locus (AID 930; active means well fitted curve in the direction sought with a large enough effect; an effect the other way counts as inactive or inconclusive;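 further: HeLa cells stably expressing the EGFP-705 splicing reporter; GFP fluorescence per well restored by corrected splicing of the IVS2-705 intron in EGFP; % of control where 0% means no effect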); settings: HeLa EGFP-705 splicing reporter, GFP fluorescence, 48 h; series mostly up to 38.3 µM
# Method in brief: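 Assay measures total GFP intensity per well in HeLa EGFP-705 cells after 2 days with compound; mis-splicing normally truncates EGFP, so fluorescence indicates corrected splicing.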
# [16] = measured here: cell count channel max response
# [17] = measured here: lipid channel max response
# Sequence of Cytochrome P450 1A2 (Homo sapiens) (P05177 whole entry, looked up): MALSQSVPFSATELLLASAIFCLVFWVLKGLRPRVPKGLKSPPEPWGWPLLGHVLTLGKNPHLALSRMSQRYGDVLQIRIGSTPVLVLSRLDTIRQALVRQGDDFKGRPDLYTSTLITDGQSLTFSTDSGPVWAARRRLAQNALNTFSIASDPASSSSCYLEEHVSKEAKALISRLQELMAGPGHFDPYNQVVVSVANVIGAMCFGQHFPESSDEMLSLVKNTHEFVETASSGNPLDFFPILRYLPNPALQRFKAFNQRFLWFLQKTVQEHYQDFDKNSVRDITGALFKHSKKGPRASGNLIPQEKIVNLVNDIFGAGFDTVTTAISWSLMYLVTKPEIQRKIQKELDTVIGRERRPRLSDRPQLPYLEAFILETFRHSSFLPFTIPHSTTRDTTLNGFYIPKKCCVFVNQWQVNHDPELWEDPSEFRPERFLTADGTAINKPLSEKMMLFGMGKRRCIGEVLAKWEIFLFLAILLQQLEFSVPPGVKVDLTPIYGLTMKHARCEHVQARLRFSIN
# Sequence of Ubiquitin carboxyl-terminal hydrolase 1 (Homo sapiens) (O94782 whole entry, looked up): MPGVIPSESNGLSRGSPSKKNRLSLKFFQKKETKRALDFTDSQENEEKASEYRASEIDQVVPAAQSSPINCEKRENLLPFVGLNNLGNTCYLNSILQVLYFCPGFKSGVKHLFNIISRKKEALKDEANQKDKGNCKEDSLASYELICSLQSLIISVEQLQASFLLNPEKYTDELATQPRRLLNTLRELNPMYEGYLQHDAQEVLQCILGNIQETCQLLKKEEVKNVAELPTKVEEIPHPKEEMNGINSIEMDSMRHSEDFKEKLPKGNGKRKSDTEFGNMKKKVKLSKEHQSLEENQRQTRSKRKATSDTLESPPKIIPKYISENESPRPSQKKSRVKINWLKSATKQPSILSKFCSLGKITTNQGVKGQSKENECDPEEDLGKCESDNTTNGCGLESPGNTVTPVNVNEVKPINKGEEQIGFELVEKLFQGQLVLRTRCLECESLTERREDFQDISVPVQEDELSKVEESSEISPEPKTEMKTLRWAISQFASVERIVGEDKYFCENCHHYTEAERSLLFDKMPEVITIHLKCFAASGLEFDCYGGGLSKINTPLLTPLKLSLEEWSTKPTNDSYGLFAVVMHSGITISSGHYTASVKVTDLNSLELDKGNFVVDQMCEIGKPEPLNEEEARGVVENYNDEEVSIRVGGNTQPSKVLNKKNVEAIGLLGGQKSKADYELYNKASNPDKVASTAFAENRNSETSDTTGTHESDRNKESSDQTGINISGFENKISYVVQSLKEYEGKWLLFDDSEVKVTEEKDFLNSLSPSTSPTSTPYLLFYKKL
# Sequence of 3',5'-cyclic-AMP phosphodiesterase 4B (Homo sapiens) (Q07343 whole entry, looked up): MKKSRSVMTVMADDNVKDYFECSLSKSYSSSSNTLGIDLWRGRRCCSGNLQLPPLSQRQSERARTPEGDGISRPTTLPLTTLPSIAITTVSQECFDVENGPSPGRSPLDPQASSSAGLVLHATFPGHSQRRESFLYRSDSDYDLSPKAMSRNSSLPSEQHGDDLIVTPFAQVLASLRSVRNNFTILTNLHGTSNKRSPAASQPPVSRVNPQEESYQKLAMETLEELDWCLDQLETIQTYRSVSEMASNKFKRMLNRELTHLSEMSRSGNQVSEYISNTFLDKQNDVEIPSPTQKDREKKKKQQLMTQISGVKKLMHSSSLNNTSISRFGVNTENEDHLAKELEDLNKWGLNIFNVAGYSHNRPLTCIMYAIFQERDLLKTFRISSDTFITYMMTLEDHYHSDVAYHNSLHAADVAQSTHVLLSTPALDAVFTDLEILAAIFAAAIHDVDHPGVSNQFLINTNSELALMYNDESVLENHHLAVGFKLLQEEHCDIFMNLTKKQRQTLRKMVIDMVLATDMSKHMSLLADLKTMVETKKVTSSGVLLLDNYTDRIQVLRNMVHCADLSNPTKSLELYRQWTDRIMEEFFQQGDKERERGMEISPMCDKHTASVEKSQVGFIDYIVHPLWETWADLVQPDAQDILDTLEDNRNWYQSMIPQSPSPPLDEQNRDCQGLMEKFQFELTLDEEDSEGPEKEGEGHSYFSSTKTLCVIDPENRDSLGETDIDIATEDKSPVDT
# Sequence of Glucocorticoid receptor (Homo sapiens) (P04150 whole entry, looked up, the tested form may be a part): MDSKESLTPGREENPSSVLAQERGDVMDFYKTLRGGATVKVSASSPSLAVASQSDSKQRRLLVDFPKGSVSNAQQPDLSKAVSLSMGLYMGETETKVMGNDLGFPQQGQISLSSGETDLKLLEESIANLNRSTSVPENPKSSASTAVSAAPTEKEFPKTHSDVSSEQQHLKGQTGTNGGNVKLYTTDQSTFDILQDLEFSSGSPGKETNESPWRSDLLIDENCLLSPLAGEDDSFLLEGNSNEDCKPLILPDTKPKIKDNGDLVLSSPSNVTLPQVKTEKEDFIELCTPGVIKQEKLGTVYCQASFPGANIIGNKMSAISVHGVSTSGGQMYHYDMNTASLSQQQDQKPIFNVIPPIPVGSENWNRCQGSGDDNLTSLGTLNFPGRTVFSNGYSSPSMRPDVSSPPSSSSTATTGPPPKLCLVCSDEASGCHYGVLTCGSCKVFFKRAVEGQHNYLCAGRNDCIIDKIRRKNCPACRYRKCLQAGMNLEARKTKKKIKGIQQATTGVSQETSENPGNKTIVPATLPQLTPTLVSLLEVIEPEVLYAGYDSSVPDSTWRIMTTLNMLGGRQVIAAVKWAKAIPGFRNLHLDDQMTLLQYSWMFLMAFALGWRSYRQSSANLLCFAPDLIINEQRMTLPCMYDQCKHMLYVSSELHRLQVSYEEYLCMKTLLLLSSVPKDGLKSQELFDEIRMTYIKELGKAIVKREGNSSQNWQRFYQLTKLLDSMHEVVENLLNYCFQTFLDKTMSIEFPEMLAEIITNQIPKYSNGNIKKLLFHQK
# Sequence of Cytochrome P450 3A4 (Homo sapiens) (P08684 whole entry, looked up): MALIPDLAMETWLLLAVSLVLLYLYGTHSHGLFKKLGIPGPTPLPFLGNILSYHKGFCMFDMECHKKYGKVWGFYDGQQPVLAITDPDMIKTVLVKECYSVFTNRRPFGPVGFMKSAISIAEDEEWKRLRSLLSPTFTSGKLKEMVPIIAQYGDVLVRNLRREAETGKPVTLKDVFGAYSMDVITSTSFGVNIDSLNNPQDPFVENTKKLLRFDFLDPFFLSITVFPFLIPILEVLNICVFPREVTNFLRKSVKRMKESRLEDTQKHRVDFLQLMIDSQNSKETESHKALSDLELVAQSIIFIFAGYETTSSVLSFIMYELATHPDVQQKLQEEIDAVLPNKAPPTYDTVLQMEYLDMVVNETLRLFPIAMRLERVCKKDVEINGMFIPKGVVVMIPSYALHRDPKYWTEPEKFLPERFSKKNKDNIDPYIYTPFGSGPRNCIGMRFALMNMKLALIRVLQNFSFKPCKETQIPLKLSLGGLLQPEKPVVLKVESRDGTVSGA
# Sequence of Lysosomal acid glucosylceramidase (Homo sapiens) (P04062 whole entry, looked up): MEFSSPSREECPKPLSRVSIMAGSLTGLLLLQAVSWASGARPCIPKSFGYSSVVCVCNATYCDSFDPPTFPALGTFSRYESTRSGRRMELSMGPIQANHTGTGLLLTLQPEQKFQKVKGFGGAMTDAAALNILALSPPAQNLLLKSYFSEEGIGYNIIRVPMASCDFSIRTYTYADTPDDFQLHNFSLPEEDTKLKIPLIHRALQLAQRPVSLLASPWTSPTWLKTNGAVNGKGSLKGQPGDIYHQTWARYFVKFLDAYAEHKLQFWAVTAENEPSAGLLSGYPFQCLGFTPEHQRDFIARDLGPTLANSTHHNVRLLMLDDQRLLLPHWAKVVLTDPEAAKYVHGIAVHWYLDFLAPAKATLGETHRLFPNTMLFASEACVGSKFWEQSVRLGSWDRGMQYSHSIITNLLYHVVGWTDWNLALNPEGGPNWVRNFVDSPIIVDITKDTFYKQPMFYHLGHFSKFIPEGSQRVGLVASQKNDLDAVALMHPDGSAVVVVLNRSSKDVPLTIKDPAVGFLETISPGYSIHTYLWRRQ
compound,measurement,setting,value
Nc1ncnc2c1ncn2[C@@H]1O[C@H](COP(=O)(O)OP(=O)(O)OP(=O)(O)OP(=O)(O)OC[C@@H]2O[C@H](n3cnc4c(N)ncnc43)[C@@H](O)[C@@H]2O)[C@H](O)[C@H]1O,"activity change, negative = inhibition",[1],1.69% (inactive)
same,max response,[1]; [16],17%
same,max response,[1]; [17],19.7%
CN1CCN(c2ncc3nc(-c4cccc(C#N)c4)c(=O)n(C[C@H]4CCCO4)c3n2)CC1,Potency,[2],> 11.4 µM (inactive)
same,"activity change, negative = inhibition",[3],27.9% (inactive)
same,Potency,[4],15.8 µM (active)
same,"activity change, negative = inhibition",[5],-3.07% (inactive)
same,"activity, negative = inhibition",[6],11.4% (inactive)
same,Potency,[7],> 9.22 µM (inactive)
same,Potency,[8],> 46 µM (inactive)
same,Potency,[9],inactive
same,Potency,[10],inactive
same,Potency,[11],inactive
same,"activity change, negative = inhibition",[1],2.76% (inactive)
same,max response,[1]; [16],11.1%
same,max response,[1]; [17],12.1%
same,Potency,[12],inactive
COc1cc2c3cc1Oc1c(OC)c(OC)cc4c1[C@@H](Cc1ccc(O)c(c1)Oc1ccc(cc1)C[C@@H]3N(C)CC2)N(C)CC4,Potency,[4],inactive
same,Potency,[7],> 46 µM (inactive)
same,Potency,[8],> 46 µM (inactive)
same,Potency,[9],inactive
same,"activity change, negative = inhibition",[1],6.85% (inactive)
same,max response,[1]; [16],20.8%
same,max response,[1]; [17],29.4%
COc1ccc(/C=C/C(=O)O)cc1OC,"activity change, negative = inhibition",[1],14.6% (inactive)
same,max response,[1]; [16],4.45%
same,max response,[1]; [17],26.5%
CN1CCc2c(cc(O)c(O)c2Cl)C(c2cccc(Cl)c2)C1 (configuration not stated),"activity change, negative = inhibition",[1],-5.99% (inactive)
same,max response,[1]; [16],26.1%
same,max response,[1]; [17],9.27%
CCCC1O[C@@H]2C[C@H]3[C@@H]4CCC5=CC(=O)C=C[C@]5(C)C4[C@@H](O)C[C@]3(C)[C@]2(C(=O)CO)O1 (some centres not stated),"activity change, negative = inhibition",[1],0.423% (inactive)
same,max response,[1]; [16],-19.9%
same,max response,[1]; [17],-19.5%
CN1CCN(c2ncc3nc(-c4cn(C)c5ccccc45)c(=O)n(C)c3n2)CC1,Potency,[2],> 11.4 µM (inactive)
same,"activity change, negative = inhibition",[3],-20.2% (inactive)
same,Potency,[4],31.6 µM (active)
same,"activity change, negative = inhibition",[5],11.3% (inactive)
same,"activity, negative = inhibition",[6],12.5% (inactive)
same,Potency,[7],> 9.22 µM (inactive)
same,Potency,[8],> 46 µM (inactive)
same,Potency,[9],inactive
same,Potency,[10],inactive
same,Potency,[13],inactive
same,"activity change, negative = inhibition",[1],2.17% (inactive)
same,max response,[1]; [16],7.27%
same,max response,[1]; [17],7.8%
same,Potency,[12],inactive
COCCn1c(=O)c(-c2cccc(C#N)c2)nc2cnc(N3CCN(C)CC3)nc21,Potency,[2],> 11.4 µM (inactive)
same,"activity change, negative = inhibition",[3],-14.7% (inactive)
same,Potency,[4],15.8 µM (active)
same,"activity change, negative = inhibition",[5],0.13% (inactive)
same,"activity, negative = inhibition",[6],-4.72% (inactive)
same,Potency,[7],> 9.22 µM (inactive)
same,Potency,[8],> 46 µM (inactive)
same,Potency,[9],inactive
same,Potency,[10],inactive
same,"activity change, negative = inhibition",[1],6.64% (inactive)
same,max response,[1]; [16],18.2%
same,max response,[1]; [17],22.5%
same,Potency,[12],inactive
COc1ccc(-c2nc3cnc(N4CCN(C)CC4)nc3n(C3CC3)c2=O)cc1,Potency,[2],> 11.4 µM (inactive)
same,"activity change, negative = inhibition",[3],-5.97% (inactive)
same,Potency,[4],20 µM (active)
same,"activity change, negative = inhibition",[5],-2.54% (inactive)
same,"activity, negative = inhibition",[6],-7.93% (inactive)
same,Potency,[7],> 9.22 µM (inactive)
same,Potency,[8],> 46 µM (inactive)
same,Potency,[9],inactive
same,Potency,[10],inactive
same,"activity change, negative = inhibition",[1],2.69% (inactive)
same,max response,[1]; [16],2.3%
same,max response,[1]; [17],3.44%
same,Potency,[12],inactive
NC(=NCc1ccc(Cl)c(Cl)c1)NC(=O)c1nc(Cl)c(N)nc1N,"activity change, negative = inhibition",[3],-11.5% [at 38 µM] (inactive)
same,Potency,[4],10 µM (active)
same,"activity, negative = inhibition",[6],5.12% [at 38 µM] (inactive)
same,Potency,[7],> 46 µM (inactive)
same,Potency,[8],> 46 µM (inactive)
same,Potency,[13],inactive
same,"activity change, negative = inhibition",[1],0.442% (inactive)
same,max response,[1]; [16],-3.02%
same,max response,[1]; [17],-2.51%
CC#C[C@]1(O)CC[C@H]2C3CCC4=CC(=O)CCC4=C3[C@@H](c3ccc(N(C)C)cc3)C[C@@]21C (some centres not stated),"activity change, negative = inhibition",[1],0.852% (inactive)
same,max response,[1]; [16],-13.1%
same,max response,[1]; [17],-13.3%
C[n+]1cccc(C(=O)[O-])c1,Potency,[11],inactive
same,Potency,[14],inactive
same,outcome,[15],inactive
same,"activity change, negative = inhibition",[1],6.06% (inactive)
same,max response,[1]; [16],-1.12%
same,max response,[1]; [17],2.73%
same,Potency,[12],inactive
